The values below come from the OligoGym collection.
Note: reference of the scale not given here.

The target in the first assay is PRSS27. Kind of assay: pooled miR-30 sensor sort-seq; sequence = guide strand. To be noted: shRNA.
TTGCTGTAGAGCAGGTTGCACT: the sensor-assay potency score (higher = more potent) is -1.36.
Same read-out and setting: next, TAATTGGTGAAGGGCACTGGTG: -1.57; TTTGCTGTAGAGCAGGTTGCAC: -0.973; TGACACGGATGTAGACACCTGG: -0.413.
Same read-out and setting: the result for TCATTCTTGATGGTTTTGGGTT reads -0.872; that for ATACATAGCGTGTGGTCCCGGC, -0.586; that for AAACTCGGTGTCTTTGCTGTAG, -0.247.
Same read-out and setting: next, TAGAGCAGGTTGCACTTGGGTG: -0.65; TGCAGTTTGGGGATGATCCGAT: 0.0447.
Consider TACAGGGACGTCTCAGAGGTGT, for which the sensor-assay potency score (higher = more potent) is -0.7.

The next assay has as its target PRSS35. The assay is described as above. To be noted: shRNA.
AAATCTTGAACTTTCACCCTGG: the sensor-assay potency score (higher = more potent) was 0.84.
The same measure, in the same setting: next, TTGTCCAAGATGCTGAACCTGC: -0.668; TTGGATTCGTCGGACACACTGC: -0.732; TAACTTTCTGTCTCTATTCTGA: -0.225.
TTGAGTCGGCTCAAGAACCAAA gave a sensor-assay potency score (higher = more potent) of -0.83.
Still for that read-out and setting: the result for TTTCTTTTTGTGAGCACGCTTC reads -0.433.
On the same count and under the same terms, the result for TTCCTCATCTTCAACAACCCTA reads 0.185; that for TAGAACAAACTATTTCTCCCAT, 0.0739.
In turn, TTACCATCATCTTAGCATCTGC showed a sensor-assay potency score (higher = more potent) of -0.234.
Sequence TAATACACAACCAGCATCCTAT gave a sensor-assay potency score (higher = more potent) of -0.461.
The same measure, in the same setting: next, TACACCTGTCTCTTTCTCCTAA: -0.12; TCACATTTAATACACAACCAGC: -0.906.

In another assay the target is PRSS57. The description is as above. The note with it: shRNA.
In the case of ATCGATGCCAAACACCTGCTGG, the sensor-assay potency score (higher = more potent) is -0.864.
The same measure, in the same setting: next, TTCACGGGCAGCATCAGGGCGG: -0.51.
On the same count and under the same terms, next, TCGATGCCAAACACCTGCTGGG: -0.917; AGCATCGATGCCAAACACCTGC: -0.826.
Still for that read-out and setting: next, ACAAAGGCGGACACCTGCGTGT: -0.414; TGTGGTGAGAGCATCGATGCCA: 0.623; TCGGACCTTGGCCTCCATCAGT: -1.55.
As for AAGTCAGACACGAAGCCCCAGC, the sensor-assay potency score (higher = more potent) was -0.91.
On the same count and under the same terms, next, TACACGTCGGGGGTCTTGGGGT: -1.06; ACACCTGCGTGTACACGTCGGG: -0.753.
The same measure, in the same setting: the result for TGGTAGTCGGGGTGTGTGGTGA reads -0.823; that for TCTCTGTGGCTGAAGCAGTGGG, -1.07.

A further assay concerns the target PRUNE. The description is as above. The note with it: shRNA.
For the sequence TTTCTCTCTAGCTTGAGGCAGG, the sensor-assay potency score (higher = more potent) is -0.511.
On the same count and under the same terms, next, TTTATGAGAACAGTATACCAGA: -0.563; TATAGATAGTCTTCTGGTCTTT: -0.453; TATTCGTGCTACATGAGGCTGA: 0.818.
On the same count and under the same terms, the result for TTCCTTGTCCACTTGCTCCCTG reads 0.334; that for TAGAGGTCGGGACTCCTGCAGA, -0.699.
